# Laboratory results from PubChem BioAssay (NCI).
# About 79,000 compounds went through this panel and 15% of them were active in at least one assay; those are over-represented in the sample as a whole. Unmarked numbers belong to inactive results. The source made the active and inactive calls. No stated cut-off is given here; in the data, active means growth inhibition above about 70%; inactive means the rest.
# Key:
# [1] = NCI Yeast Anticancer Drug Screen. Data for the rad52 strain (AID 147);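 further: 0% = growth of vehicle-treated control cultures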; settings: S. cerevisiae rad52 mutant growth inhibition, hits give high values
# How it was run: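 Yeast strain carrying a DNA damage repair alteration was exposed to test compounds. Growth inhibition was measured relative to vehicle-treated controls.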
# [2] = NCI Yeast Anticancer Drug Screen. Data for the wt1 strain (AID 149);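 further: 0% = growth of vehicle-treated wt1 cultures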; settings: S. cerevisiae wt1 strain (SPY 50644) growth inhibition, hits give high values
# How it was run: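 Compounds are added to wt1 yeast cultures. Growth is then measured. Inhibition is expressed relative to vehicle-treated controls.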
# [3] = NCI Yeast Anticancer Drug Screen. Data for the rad50EPP+ strain (AID 151);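 further: 0% = growth of vehicle-treated control cultures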; settings: S. cerevisiae rad50 mutant strain, hits give high values
# How it was run: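 Yeast strain carrying rad50 alteration (rad50EPP+) exposed to compounds; growth inhibition measured relative to vehicle-treated controls.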
# [4] = NCI Yeast Anticancer Drug Screen. Data for the rad50 strain (AID 155);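 further: 0% = growth of vehicle-only cultures of the same strain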; settings: S. cerevisiae rad50 strain growth inhibition, hits give high values
# How it was run: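 Inhibition values express reduced yeast growth in compound-treated cultures relative to vehicle-treated controls.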
# [5] = NCI Yeast Anticancer Drug Screen. Data for the mec2-1 strain (AID 157); settings: S. cerevisiae mec2-1 strain, hits give high values
# How it was run: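 mec2-1 yeast strain, carrying an alteration in DNA damage repair or cell cycle control, was exposed to compounds; growth inhibition was measured relative to vehicle-treated controls.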
# [6] = NCI Yeast Anticancer Drug Screen. Data for the rad14 strain (AID 159);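 further: 0% = growth of vehicle-treated control cultures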; settings: S. cerevisiae rad14 strain growth inhibition, hits give high values
# How it was run: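 A mutant yeast strain defective in DNA damage repair is treated with compound; inhibition of its growth is scored against untreated, vehicle-exposed cultures.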
# [7] = NCI Yeast Anticancer Drug Screen. Data for the CLN2oe strain (AID 163);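 further: 0% = growth of vehicle-only control cultures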; settings: S. cerevisiae CLN2oe strain, hits give high values
# How it was run: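 Yeast cells carrying a defined cell-cycle control alteration were exposed to test compounds. Growth inhibition was scored against vehicle-treated control cultures.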
# [8] = NCI Yeast Anticancer Drug Screen. Data for the cln2 rad14 strain (AID 165);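 further: 0% = growth equal to vehicle treated cultures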; settings: S. cerevisiae cln2 rad14 strain, hits give high values
# How it was run: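 Yeast carrying cln2 and rad14 alterations (cell cycle control and DNA damage repair) were exposed to compounds. Growth inhibition was measured against vehicle-treated controls.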
# [9] = NCI Yeast Anticancer Drug Screen. Data for the bub3 strain (AID 167); settings: S. cerevisiae bub3 mutant strain, hits give high values
# How it was run: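 Steps: expose the mutant yeast strain to compound; grow alongside vehicle-treated cultures; measure growth; express inhibition against the vehicle cultures.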
# [10] = NCI Yeast Anticancer Drug Screen. Data for the wt2 strain (AID 169);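 further: 0% = growth of vehicle-treated yeast cultures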; settings: S. cerevisiae wt2 strain growth inhibition, hits give high values
# How it was run: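 Yeast cells were exposed to test compounds, and growth inhibition was measured relative to vehicle-treated controls.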
# [11] = NCI Yeast Anticancer Drug Screen. Data for the mlh1 strain (AID 171);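 further: 0% = growth of vehicle-treated control cultures of the same strain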; settings: S. cerevisiae mlh1 strain growth inhibition, hits give high values
# How it was run: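 Yeast carrying a defined genetic alteration in DNA damage repair or cell cycle control were exposed to test compounds. Growth inhibition was measured relative to vehicle-treated controls.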
# [12] = NCI Yeast Anticancer Drug Screen. Data for the sgs1 strain (AID 173);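 further: 0% = growth of vehicle-only control cultures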; settings: S. cerevisiae sgs1 mutant, hits give high values
# How it was run: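 Yeast mutant strains carrying defined defects in DNA damage repair or cell cycle control were exposed to test compounds. Growth inhibition was scored against vehicle-treated controls.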
# [13] = NCI Yeast Anticancer Drug Screen. Data for the mlh1 rad18 strain (AID 175); settings: S. cerevisiae mlh1 rad18 strain growth inhibition, hits give high values
# How it was run: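 Growth inhibition of the yeast strain was measured after compound exposure and expressed relative to vehicle-treated controls. The strain carries defined defects in DNA damage repair.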
# [14] = NCI Yeast Anticancer Drug Screen. Data for the rad18 strain (AID 177); settings: S. cerevisiae rad18 mutant growth inhibition, hits give high values
# How it was run: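 Yeast carrying a defined DNA damage repair alteration were exposed to compounds. Growth inhibition was expressed relative to vehicle-treated controls.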
# [15] = at 5.0 µM (retest, dose inferred, filed as 0.5)
# [16] = at 50.0 µM (retest, dose inferred, filed as 5.0)
compound,measurement,setting,value
CCCCCCCCN1C(=O)c2ccccc2C1=O,growth inhibition,[1]; at 1.2 µM,0%
same,growth inhibition,[1]; at 3.7 µM,0%
same,growth inhibition,[1]; at 11.0 µM,5%
same,growth inhibition,[1]; at 33.0 µM,10%
same,growth inhibition,[1]; at 100.0 µM,6%
same,growth inhibition,[2]; at 1.2 µM,-2%
same,growth inhibition,[2]; at 3.7 µM,-1%
same,growth inhibition,[2]; at 11.0 µM,-1%
same,growth inhibition,[2]; at 33.0 µM,-4%
same,growth inhibition,[2]; at 100.0 µM,-6%
same,growth inhibition,[3]; at 1.2 µM,2%
same,growth inhibition,[3]; at 3.7 µM,9%
same,growth inhibition,[3]; at 11.0 µM,14%
same,growth inhibition,[3]; at 33.0 µM,18%
same,growth inhibition,[3]; at 100.0 µM,42%
same,growth inhibition,[4]; at 1.2 µM,0%
same,growth inhibition,[4]; at 3.7 µM,3%
same,growth inhibition,[4]; [15],20%
same,growth inhibition,[4]; at 11.0 µM,6%
same,growth inhibition,[4]; at 33.0 µM,10%
same,growth inhibition,[4]; [16],15%
same,growth inhibition,[4]; at 50.0 µM,39.5%
same,growth inhibition,[4]; at 100.0 µM,-2%
same,growth inhibition,[5]; at 1.2 µM,-3%
same,growth inhibition,[5]; at 3.7 µM,-4%
same,growth inhibition,[5]; [15],-7%
same,growth inhibition,[5]; at 11.0 µM,-5%
same,growth inhibition,[5]; at 33.0 µM,-4%
same,growth inhibition,[5]; [16],13%
same,growth inhibition,[5]; at 50.0 µM,50%
same,growth inhibition,[5]; at 100.0 µM,0%
same,growth inhibition,[6]; at 1.2 µM,-2%
same,growth inhibition,[6]; at 3.7 µM,0%
same,growth inhibition,[6]; at 11.0 µM,6%
same,growth inhibition,[6]; at 33.0 µM,14%
same,growth inhibition,[6]; at 100.0 µM,18%
same,growth inhibition,[7]; at 1.2 µM,-2%
same,growth inhibition,[7]; at 3.7 µM,0%
same,growth inhibition,[7]; at 11.0 µM,-1%
same,growth inhibition,[7]; at 33.0 µM,-2%
same,growth inhibition,[7]; at 100.0 µM,-1%
same,growth inhibition,[8]; [15],-15%
same,growth inhibition,[8]; [16],-7%
same,growth inhibition,[8]; at 50.0 µM,-91.1%
same,growth inhibition,[9]; at 1.2 µM,2%
same,growth inhibition,[9]; at 3.7 µM,4%
same,growth inhibition,[9]; [15],8%
same,growth inhibition,[9]; at 11.0 µM,21%
same,growth inhibition,[9]; at 33.0 µM,39%
same,growth inhibition,[9]; [16],40%
same,growth inhibition,[9]; at 50.0 µM,89.5% (active)
same,growth inhibition,[9]; at 100.0 µM,50%
same,growth inhibition,[10]; at 1.2 µM,-2%
same,growth inhibition,[10]; at 3.7 µM,-3%
same,growth inhibition,[10]; at 11.0 µM,-4%
same,growth inhibition,[10]; at 33.0 µM,-5%
same,growth inhibition,[10]; at 100.0 µM,-4%
same,growth inhibition,[11]; at 1.2 µM,0%
same,growth inhibition,[11]; at 3.7 µM,0%
same,growth inhibition,[11]; at 11.0 µM,3%
same,growth inhibition,[11]; at 33.0 µM,7%
same,growth inhibition,[11]; at 100.0 µM,14%
same,growth inhibition,[12]; at 1.2 µM,-3%
same,growth inhibition,[12]; at 3.7 µM,-1%
same,growth inhibition,[12]; at 11.0 µM,0%
same,growth inhibition,[12]; at 33.0 µM,4%
same,growth inhibition,[12]; at 100.0 µM,13%
same,growth inhibition,[13]; [15],-2%
same,growth inhibition,[13]; [16],62%
same,growth inhibition,[13]; at 50.0 µM,91% (active)
same,growth inhibition,[14]; at 1.2 µM,-2%
same,growth inhibition,[14]; at 3.7 µM,-3%
same,growth inhibition,[14]; at 11.0 µM,-2%
same,growth inhibition,[14]; at 33.0 µM,4%
same,growth inhibition,[14]; at 100.0 µM,14%
CCN1/C(=C/c2ccc3ccccc3[n+]2CC)C=Cc2ccccc21,growth inhibition,[1]; at 1.2 µM,-19%
same,growth inhibition,[1]; at 3.7 µM,-14%
same,growth inhibition,[1]; at 11.0 µM,87% (active)
same,growth inhibition,[1]; at 33.0 µM,98% (active)
same,growth inhibition,[1]; at 100.0 µM,98% (active)
same,growth inhibition,[2]; at 1.2 µM,-13%
same,growth inhibition,[2]; at 3.7 µM,-12%
same,growth inhibition,[2]; at 11.0 µM,75% (active)
same,growth inhibition,[2]; at 33.0 µM,99% (active)
same,growth inhibition,[2]; at 100.0 µM,99% (active)
same,growth inhibition,[3]; at 1.2 µM,4%
same,growth inhibition,[3]; at 3.7 µM,6%
same,growth inhibition,[3]; at 11.0 µM,8%
same,growth inhibition,[3]; at 33.0 µM,67%
same,growth inhibition,[3]; at 100.0 µM,92% (active)
same,growth inhibition,[4]; at 1.2 µM,-3%
same,growth inhibition,[4]; at 3.7 µM,-2%
same,growth inhibition,[4]; [15],99% (active)
same,growth inhibition,[4]; at 11.0 µM,81% (active)
same,growth inhibition,[4]; at 33.0 µM,97% (active)
same,growth inhibition,[4]; [16],97% (active)
same,growth inhibition,[4]; at 50.0 µM,90.5% (active)
same,growth inhibition,[4]; at 100.0 µM,96% (active)
same,growth inhibition,[5]; at 1.2 µM,-3%
same,growth inhibition,[5]; at 3.7 µM,16%
same,growth inhibition,[5]; [15],99% (active)
same,growth inhibition,[5]; at 11.0 µM,98% (active)
same,growth inhibition,[5]; at 33.0 µM,99% (active)
same,growth inhibition,[5]; [16],98% (active)
same,growth inhibition,[5]; at 50.0 µM,92% (active)
same,growth inhibition,[5]; at 100.0 µM,99% (active)
same,growth inhibition,[6]; at 1.2 µM,-27%
same,growth inhibition,[6]; at 3.7 µM,1%
same,growth inhibition,[6]; at 11.0 µM,98% (active)
same,growth inhibition,[6]; at 33.0 µM,98% (active)
same,growth inhibition,[6]; at 100.0 µM,98% (active)
same,growth inhibition,[7]; at 1.2 µM,0%
same,growth inhibition,[7]; at 3.7 µM,10%
same,growth inhibition,[7]; at 11.0 µM,94% (active)
same,growth inhibition,[7]; at 33.0 µM,99% (active)
same,growth inhibition,[7]; at 100.0 µM,98% (active)
same,growth inhibition,[8]; [15],58%
same,growth inhibition,[8]; [16],100% (active)
same,growth inhibition,[8]; at 50.0 µM,90.9% (active)
same,growth inhibition,[9]; at 1.2 µM,-3%
same,growth inhibition,[9]; at 3.7 µM,37%
same,growth inhibition,[9]; [15],42%
same,growth inhibition,[9]; at 11.0 µM,96% (active)
same,growth inhibition,[9]; at 33.0 µM,98% (active)
same,growth inhibition,[9]; [16],99% (active)
same,growth inhibition,[9]; at 50.0 µM,91% (active)
same,growth inhibition,[9]; at 100.0 µM,98% (active)
same,growth inhibition,[10]; at 1.2 µM,-32%
same,growth inhibition,[10]; at 3.7 µM,-20%
same,growth inhibition,[10]; at 11.0 µM,57%
same,growth inhibition,[10]; at 33.0 µM,98% (active)
same,growth inhibition,[10]; at 100.0 µM,98% (active)
same,growth inhibition,[11]; at 1.2 µM,-27%
same,growth inhibition,[11]; at 3.7 µM,-15%
same,growth inhibition,[11]; at 11.0 µM,41%
same,growth inhibition,[11]; at 33.0 µM,97% (active)
same,growth inhibition,[11]; at 100.0 µM,97% (active)
same,growth inhibition,[12]; at 1.2 µM,-9%
same,growth inhibition,[12]; at 3.7 µM,-17%
same,growth inhibition,[12]; at 11.0 µM,93% (active)
same,growth inhibition,[12]; at 33.0 µM,97% (active)
same,growth inhibition,[12]; at 100.0 µM,97% (active)
same,growth inhibition,[13]; [15],100% (active)
same,growth inhibition,[13]; [16],99% (active)
same,growth inhibition,[13]; at 50.0 µM,90.2% (active)
same,growth inhibition,[14]; at 1.2 µM,-5%
same,growth inhibition,[14]; at 3.7 µM,-4%
same,growth inhibition,[14]; at 11.0 µM,90% (active)
same,growth inhibition,[14]; at 33.0 µM,96% (active)
same,growth inhibition,[14]; at 100.0 µM,97% (active)
